Paper PMC7862700, “An all-to-all approach to the identification of sequence-specific readers for epigenetic DNA modifications on cytosine”

Legend:
Assay in all cases: DAPPL (digital affinity profiling via proximity ligation, sequencing); 10 mM Tris-HCl pH 7.5, 50 mM NaCl, 1 mM DTT, 4% glycerol, room temperature, 30 min; GST-TFs on glutathione beads, 16-mer random dsDNA library, 0.1% formaldehyde crosslink after washing; high values mean tight binding
[1] = target: T1, FLI1 (Homo sapiens, UniProt Q01543 1-452); conditions: protein: recombinant; tags: N-terminal GST; dsDNA, one strand shown
T1 sequence: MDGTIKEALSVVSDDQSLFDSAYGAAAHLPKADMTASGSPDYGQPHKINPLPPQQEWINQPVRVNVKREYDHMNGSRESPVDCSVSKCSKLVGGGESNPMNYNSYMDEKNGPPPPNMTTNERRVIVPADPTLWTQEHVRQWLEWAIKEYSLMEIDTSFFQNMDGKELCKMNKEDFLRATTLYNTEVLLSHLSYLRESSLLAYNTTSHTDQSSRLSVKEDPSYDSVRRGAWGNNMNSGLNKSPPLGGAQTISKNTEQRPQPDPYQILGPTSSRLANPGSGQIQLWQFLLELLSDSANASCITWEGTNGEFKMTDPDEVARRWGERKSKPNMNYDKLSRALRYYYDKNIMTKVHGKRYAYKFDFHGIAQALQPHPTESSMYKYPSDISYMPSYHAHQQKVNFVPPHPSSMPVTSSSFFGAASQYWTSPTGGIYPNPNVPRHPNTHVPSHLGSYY
How it was run: (§1)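 Sequencing on an Illumina NextSeq500 followed washing, crosslinking with 0.1% formaldehyde, proximity ligation (BsaI/T4 ligase, 1 h, 37 °C) and PCR amplification of pools that had been incubated for 30 min at room temperature with 200 nmole of a random double-stranded 16-mer DNA library in Tris/NaCl/DTT/glycerol buffer. Each pool held DNA-barcoded human transcription factors, expressed in yeast as GST fusions and captured on glutathione beads, plus a tag-only sample. Binding signal is a hexamer's read frequency for a factor divided by its frequency in the tag-only sample.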

[2] = target: T2, ELK1 (Homo sapiens, UniProt P19419 1-428); conditions: protein: recombinant; tags: N-terminal GST; dsDNA, one strand shown
T2 sequence: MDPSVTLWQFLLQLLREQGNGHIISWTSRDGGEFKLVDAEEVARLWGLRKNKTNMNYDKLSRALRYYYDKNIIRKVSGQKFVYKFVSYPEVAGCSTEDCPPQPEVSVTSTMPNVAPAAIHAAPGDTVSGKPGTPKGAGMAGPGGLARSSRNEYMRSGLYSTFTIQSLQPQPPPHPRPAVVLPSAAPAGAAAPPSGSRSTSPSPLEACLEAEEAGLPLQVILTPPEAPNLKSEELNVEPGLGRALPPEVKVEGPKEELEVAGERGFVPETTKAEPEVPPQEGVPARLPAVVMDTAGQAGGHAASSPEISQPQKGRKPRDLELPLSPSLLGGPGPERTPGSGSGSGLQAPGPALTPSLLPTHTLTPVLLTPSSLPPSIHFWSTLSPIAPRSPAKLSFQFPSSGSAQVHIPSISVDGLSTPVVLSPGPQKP
How it was run: as §1

[3] = target: T3, GABPA (Homo sapiens, UniProt Q06546 1-454); conditions: protein: recombinant; tags: N-terminal GST; dsDNA, one strand shown
T3 sequence: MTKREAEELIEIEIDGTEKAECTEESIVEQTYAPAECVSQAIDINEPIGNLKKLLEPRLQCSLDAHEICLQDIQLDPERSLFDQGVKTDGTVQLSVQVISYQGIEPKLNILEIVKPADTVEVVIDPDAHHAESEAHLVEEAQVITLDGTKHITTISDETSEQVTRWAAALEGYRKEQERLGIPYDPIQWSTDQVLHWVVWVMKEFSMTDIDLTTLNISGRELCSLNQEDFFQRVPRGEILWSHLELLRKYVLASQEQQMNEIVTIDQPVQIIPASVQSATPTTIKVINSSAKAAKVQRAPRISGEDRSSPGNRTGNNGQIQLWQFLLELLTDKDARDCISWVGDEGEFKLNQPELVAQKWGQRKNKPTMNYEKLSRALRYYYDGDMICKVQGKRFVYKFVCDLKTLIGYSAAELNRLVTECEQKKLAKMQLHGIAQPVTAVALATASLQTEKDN
How it was run: as §1

[4] = target: T4, ERG (Homo sapiens, UniProt P11308 1-479); conditions: protein: recombinant; tags: N-terminal GST; dsDNA, one strand shown
T4 sequence: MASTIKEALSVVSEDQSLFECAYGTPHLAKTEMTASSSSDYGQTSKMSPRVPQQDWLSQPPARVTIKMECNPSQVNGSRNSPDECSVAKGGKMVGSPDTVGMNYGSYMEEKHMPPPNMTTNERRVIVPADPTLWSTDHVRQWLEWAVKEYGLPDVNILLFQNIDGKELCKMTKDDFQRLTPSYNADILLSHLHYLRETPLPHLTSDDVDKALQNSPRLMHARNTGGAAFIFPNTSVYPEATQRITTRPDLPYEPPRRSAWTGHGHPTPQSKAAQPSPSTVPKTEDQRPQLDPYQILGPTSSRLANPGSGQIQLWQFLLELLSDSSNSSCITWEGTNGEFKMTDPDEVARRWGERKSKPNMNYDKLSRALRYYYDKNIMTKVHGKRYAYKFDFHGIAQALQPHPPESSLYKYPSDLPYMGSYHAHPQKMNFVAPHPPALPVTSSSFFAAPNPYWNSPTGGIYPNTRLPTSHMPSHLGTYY
How it was run: as §1

[5] = target: ELF1 (Homo sapiens, UniProt P32519 1-619); conditions: protein: recombinant; tags: N-terminal GST; dsDNA, one strand shown
How it was run: as §1

[6] = target: T5, EHF (Homo sapiens, UniProt Q9NZC4 1-300); conditions: protein: recombinant; tags: N-terminal GST; dsDNA, one strand shown
T5 sequence: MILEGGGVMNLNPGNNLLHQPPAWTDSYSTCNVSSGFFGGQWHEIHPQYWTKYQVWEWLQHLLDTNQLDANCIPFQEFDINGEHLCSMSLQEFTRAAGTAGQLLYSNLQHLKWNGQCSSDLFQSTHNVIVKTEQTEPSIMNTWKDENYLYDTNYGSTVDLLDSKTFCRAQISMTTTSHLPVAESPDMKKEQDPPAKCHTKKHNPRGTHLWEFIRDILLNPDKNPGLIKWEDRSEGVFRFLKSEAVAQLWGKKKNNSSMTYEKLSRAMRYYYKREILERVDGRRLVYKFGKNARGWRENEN
How it was run: as §1

[7] = target: SPI1 (Homo sapiens, UniProt P17947 1-270); conditions: protein: recombinant; tags: N-terminal GST; dsDNA, one strand shown
How it was run: as §1

[8] = target: SPIB (Homo sapiens, UniProt Q01892 1-262); conditions: protein: recombinant; tags: N-terminal GST; dsDNA, one strand shown
How it was run: as §1

[9] = target: T6, ELK3 (Homo sapiens, UniProt P41970 1-407); conditions: protein: recombinant; tags: N-terminal GST; dsDNA, one strand shown
T6 sequence: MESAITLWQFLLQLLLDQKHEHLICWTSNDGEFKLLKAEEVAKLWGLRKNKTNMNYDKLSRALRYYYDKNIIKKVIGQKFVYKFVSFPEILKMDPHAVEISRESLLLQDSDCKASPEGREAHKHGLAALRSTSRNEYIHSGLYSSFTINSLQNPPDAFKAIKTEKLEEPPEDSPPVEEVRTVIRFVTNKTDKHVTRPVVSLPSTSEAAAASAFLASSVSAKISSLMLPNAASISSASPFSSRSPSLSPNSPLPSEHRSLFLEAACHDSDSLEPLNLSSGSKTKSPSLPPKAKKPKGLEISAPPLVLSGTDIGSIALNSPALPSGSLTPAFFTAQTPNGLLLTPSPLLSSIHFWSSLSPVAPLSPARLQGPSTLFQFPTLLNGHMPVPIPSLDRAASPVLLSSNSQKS
How it was run: as §1

[10] = target: T7, FEV (Homo sapiens, UniProt Q99581 1-238); conditions: protein: recombinant; tags: N-terminal GST; dsDNA, one strand shown
T7 sequence: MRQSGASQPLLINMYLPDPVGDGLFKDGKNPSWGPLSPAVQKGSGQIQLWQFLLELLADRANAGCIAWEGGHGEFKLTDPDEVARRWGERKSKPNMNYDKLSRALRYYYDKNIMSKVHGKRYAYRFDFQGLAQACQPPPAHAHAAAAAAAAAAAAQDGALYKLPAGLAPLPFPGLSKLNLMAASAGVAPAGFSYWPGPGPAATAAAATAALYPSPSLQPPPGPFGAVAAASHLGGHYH
How it was run: as §1

[11] = target: ETV5 (Homo sapiens, UniProt P41161 1-510); conditions: protein: recombinant; tags: N-terminal GST; dsDNA, one strand shown
How it was run: as §1

[12] = target: HSF1 (Homo sapiens, UniProt Q00613 1-529); conditions: protein: recombinant; tags: N-terminal GST; chain copies: 3; dsDNA, one strand shown
How it was run: as §1

[13] = target: T8, SPIC (Homo sapiens, UniProt Q8N5J4 1-248); conditions: protein: recombinant; tags: N-terminal GST; dsDNA, one strand shown
T8 sequence: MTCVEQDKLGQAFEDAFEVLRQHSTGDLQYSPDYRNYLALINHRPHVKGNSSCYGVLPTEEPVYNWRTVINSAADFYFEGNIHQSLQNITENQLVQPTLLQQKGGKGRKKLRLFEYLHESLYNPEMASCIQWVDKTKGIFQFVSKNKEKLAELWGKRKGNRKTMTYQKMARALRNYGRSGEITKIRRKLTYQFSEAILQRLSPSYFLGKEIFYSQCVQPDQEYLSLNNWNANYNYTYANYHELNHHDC
How it was run: as §1

[14] = target: ELF4 (Homo sapiens, UniProt Q99607 1-663); conditions: protein: recombinant; tags: N-terminal GST; dsDNA, one strand shown
How it was run: as §1

[15] = target: T9, ELK4 (Homo sapiens, UniProt P28324-2 1-405); conditions: protein: recombinant; tags: N-terminal GST; dsDNA, one strand shown
T9 sequence: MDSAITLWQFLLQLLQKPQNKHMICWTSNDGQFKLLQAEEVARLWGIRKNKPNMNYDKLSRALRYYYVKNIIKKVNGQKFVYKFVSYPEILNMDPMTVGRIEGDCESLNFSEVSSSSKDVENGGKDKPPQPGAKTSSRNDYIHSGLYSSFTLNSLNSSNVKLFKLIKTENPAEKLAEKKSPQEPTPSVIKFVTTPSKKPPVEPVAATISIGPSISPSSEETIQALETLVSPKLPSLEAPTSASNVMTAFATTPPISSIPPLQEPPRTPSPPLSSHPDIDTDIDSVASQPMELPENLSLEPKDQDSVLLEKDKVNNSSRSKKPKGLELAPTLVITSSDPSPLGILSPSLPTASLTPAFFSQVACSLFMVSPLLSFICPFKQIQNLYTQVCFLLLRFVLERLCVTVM
How it was run: as §1

[16] = target: T10, ETV2 (Homo sapiens, UniProt O00321 1-342); conditions: protein: recombinant; tags: N-terminal GST; dsDNA, one strand shown
T10 sequence: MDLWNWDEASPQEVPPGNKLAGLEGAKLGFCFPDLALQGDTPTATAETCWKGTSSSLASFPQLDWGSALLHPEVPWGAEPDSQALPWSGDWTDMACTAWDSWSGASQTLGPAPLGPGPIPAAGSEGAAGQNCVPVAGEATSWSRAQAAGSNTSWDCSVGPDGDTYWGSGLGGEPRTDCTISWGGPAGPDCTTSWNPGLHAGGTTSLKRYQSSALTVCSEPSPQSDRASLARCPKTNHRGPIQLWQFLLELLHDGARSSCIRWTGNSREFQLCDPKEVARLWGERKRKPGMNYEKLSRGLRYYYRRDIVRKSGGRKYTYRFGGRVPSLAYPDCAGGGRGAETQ
How it was run: as §1

[17] = target: T11, ELF3 (Homo sapiens, UniProt P78545 1-371); conditions: protein: recombinant; tags: N-terminal GST; dsDNA, one strand shown
T11 sequence: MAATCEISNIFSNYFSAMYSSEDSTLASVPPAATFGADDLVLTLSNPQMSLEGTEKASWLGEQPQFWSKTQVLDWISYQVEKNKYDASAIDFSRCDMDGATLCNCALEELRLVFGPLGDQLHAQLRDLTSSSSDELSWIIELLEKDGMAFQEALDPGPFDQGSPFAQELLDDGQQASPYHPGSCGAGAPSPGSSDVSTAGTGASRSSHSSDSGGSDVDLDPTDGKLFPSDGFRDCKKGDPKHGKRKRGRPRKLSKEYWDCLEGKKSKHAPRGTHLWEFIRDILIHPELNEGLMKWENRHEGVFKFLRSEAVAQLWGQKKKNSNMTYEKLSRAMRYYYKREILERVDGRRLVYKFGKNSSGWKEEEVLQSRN
How it was run: as §1

[18] = target: CRX (Homo sapiens, UniProt O43186 1-299); conditions: protein: recombinant; tags: N-terminal GST; dsDNA, one strand shown
How it was run: as §1

[19] = target: ETV1 (Homo sapiens, UniProt P50549 1-477); conditions: protein: recombinant; tags: N-terminal GST; dsDNA, one strand shown
How it was run: as §1

ELF1, sequence (P32519 whole entry): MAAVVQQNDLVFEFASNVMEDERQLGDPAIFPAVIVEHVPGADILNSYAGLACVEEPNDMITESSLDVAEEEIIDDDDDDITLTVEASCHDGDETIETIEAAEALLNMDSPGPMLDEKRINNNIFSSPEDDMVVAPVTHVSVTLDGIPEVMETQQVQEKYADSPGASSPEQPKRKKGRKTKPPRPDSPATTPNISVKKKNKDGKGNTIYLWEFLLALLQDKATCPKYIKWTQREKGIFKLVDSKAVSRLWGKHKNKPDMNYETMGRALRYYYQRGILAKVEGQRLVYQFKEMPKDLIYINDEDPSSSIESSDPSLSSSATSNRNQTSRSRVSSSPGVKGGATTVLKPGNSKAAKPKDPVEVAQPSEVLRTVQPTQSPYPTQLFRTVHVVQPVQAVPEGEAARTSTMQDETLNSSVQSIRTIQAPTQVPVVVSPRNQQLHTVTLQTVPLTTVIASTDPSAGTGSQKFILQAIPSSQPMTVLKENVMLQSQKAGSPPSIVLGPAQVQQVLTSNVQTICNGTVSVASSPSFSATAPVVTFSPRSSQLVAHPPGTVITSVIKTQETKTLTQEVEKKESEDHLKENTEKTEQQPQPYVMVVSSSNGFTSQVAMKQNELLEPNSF
CRX, sequence (O43186 whole entry): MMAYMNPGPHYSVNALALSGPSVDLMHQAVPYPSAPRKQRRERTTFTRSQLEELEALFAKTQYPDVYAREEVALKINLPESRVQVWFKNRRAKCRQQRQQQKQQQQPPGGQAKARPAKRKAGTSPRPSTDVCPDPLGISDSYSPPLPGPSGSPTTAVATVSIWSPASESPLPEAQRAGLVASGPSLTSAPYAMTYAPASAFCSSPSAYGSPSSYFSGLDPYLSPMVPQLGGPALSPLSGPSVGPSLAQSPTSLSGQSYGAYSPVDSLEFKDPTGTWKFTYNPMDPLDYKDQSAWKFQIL
ETV5, sequence (P41161 whole entry): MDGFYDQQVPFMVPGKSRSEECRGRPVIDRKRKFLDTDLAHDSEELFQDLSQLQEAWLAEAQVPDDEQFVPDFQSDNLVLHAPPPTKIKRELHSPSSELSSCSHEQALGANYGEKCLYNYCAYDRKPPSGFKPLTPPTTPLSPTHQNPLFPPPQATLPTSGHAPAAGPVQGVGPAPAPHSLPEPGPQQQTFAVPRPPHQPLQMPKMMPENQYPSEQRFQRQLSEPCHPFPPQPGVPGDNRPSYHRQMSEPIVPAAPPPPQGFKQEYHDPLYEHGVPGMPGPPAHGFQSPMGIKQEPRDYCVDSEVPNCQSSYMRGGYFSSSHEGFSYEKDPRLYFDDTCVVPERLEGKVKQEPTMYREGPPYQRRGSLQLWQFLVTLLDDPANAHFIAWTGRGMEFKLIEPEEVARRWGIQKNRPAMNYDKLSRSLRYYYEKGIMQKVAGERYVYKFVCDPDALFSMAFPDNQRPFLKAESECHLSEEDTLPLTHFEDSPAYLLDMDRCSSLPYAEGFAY
SPIB, sequence (Q01892 whole entry): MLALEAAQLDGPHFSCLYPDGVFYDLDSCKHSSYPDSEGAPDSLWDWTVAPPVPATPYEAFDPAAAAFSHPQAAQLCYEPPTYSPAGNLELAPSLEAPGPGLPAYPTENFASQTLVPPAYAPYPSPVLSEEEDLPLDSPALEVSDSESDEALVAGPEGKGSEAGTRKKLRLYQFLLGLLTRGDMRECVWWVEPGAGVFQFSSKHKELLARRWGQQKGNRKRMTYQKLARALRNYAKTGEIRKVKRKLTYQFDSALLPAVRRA
ETV1, sequence (P50549 whole entry): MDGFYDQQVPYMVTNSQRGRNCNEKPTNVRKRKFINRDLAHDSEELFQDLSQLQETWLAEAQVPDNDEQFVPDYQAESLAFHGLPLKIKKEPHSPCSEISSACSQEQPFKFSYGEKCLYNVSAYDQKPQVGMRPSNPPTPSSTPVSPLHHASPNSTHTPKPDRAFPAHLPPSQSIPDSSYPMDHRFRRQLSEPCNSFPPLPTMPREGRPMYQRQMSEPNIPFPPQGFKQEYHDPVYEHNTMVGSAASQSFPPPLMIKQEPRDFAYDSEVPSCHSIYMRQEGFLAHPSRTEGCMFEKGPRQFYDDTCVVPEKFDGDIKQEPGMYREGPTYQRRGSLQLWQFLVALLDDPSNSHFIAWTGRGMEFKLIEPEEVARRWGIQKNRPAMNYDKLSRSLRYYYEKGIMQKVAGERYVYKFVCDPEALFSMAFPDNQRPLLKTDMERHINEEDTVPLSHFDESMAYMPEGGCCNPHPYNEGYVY
ELF4, sequence (Q99607 whole entry): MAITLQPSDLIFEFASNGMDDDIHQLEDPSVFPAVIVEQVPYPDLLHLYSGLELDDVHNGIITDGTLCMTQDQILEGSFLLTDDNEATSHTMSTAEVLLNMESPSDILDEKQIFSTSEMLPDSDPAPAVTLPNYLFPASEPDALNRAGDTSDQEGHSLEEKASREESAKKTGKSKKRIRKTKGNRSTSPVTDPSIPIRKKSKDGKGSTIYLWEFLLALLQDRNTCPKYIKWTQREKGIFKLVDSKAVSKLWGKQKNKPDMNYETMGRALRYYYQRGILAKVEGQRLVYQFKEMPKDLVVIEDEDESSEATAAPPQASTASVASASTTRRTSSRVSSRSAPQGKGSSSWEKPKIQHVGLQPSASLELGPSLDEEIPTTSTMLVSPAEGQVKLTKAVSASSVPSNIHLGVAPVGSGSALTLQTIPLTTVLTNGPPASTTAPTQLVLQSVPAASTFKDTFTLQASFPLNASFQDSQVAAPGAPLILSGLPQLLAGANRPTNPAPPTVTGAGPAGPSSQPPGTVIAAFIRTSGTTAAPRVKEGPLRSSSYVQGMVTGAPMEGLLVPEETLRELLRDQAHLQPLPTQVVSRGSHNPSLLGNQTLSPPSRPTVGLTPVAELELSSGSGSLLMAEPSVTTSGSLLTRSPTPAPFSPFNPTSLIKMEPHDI
HSF1, sequence (Q00613 whole entry): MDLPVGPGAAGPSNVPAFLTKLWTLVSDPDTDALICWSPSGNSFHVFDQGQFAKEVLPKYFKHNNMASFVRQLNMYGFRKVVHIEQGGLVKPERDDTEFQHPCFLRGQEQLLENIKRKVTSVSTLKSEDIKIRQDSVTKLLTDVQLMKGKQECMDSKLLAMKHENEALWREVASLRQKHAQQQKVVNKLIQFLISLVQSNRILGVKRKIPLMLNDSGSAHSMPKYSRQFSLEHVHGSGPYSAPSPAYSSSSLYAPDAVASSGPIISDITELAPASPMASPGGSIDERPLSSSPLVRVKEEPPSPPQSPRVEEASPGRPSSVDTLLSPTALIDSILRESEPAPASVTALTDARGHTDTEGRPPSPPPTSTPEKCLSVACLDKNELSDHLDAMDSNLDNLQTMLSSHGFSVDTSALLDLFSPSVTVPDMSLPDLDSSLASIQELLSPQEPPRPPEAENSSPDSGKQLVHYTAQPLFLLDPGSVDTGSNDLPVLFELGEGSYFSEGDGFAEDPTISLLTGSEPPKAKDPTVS

AATGCG
binding signal [1]: 1.24 fold enrichment (6-mer frequency, TF over GST control)
binding signal [2]: 1.27 fold enrichment (6-mer frequency, TF over GST control)
binding signal [3]: 1.27 fold enrichment (6-mer frequency, TF over GST control)
binding signal [4]: 1.23 fold enrichment (6-mer frequency, TF over GST control)
binding signal [5]: 1.21 fold enrichment (6-mer frequency, TF over GST control)
binding signal [6]: 1.32 fold enrichment (6-mer frequency, TF over GST control)
binding signal [7]: 1.58 fold enrichment (6-mer frequency, TF over GST control)
binding signal [8]: 1.31 fold enrichment (6-mer frequency, TF over GST control)
binding signal [9]: 1.29 fold enrichment (6-mer frequency, TF over GST control)
binding signal [10]: 1.27 fold enrichment (6-mer frequency, TF over GST control)
binding signal [11]: 1.2 fold enrichment (6-mer frequency, TF over GST control)
binding signal [12]: 1.13 fold enrichment (6-mer frequency, TF over GST control)
binding signal [13]: 1.22 fold enrichment (6-mer frequency, TF over GST control)
binding signal [14]: 1.33 fold enrichment (6-mer frequency, TF over GST control)
binding signal [15]: 1.25 fold enrichment (6-mer frequency, TF over GST control)
binding signal [16]: 1.34 fold enrichment (6-mer frequency, TF over GST control)
binding signal [17]: 1.43 fold enrichment (6-mer frequency, TF over GST control)
binding signal [18]: 1.36 fold enrichment (6-mer frequency, TF over GST control)
binding signal [19]: 1.3 fold enrichment (6-mer frequency, TF over GST control)
